The panel holds about 83,000 compounds, 20% with a hit somewhere; the sample as a whole holds those more often.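 Activity criterion: percent growth below 10, measured after cells in 96-well plates were exposed to a single compound concentration for 48 hours.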 Values without a mark were called inactive. Activity calls are given as the source filed them.
System: COLO 205 colon
Experiment: NCI-60 one-dose screen, 48 h (100 = growth as untreated, 0 = no growth, -100 = all killed)
Details: 10 µM unless noted
Experimental: Cells are grown in 96 well plates and exposed to the test compound for 48 hours. Compounds are tested at a single concentration, which is 10^-5 M for most compounds. The reported endpoint is percent growth (GI% or GIPRCNT), where numbers from 0 - 100% represent growth inhibition, and numbers from -100% - 0 represent cell death. For example, a value of 40 represents 60% growth inhibition. A value of 0 means no net growth occurred over the course of the experiment. A value of -40 indicates 40% of cells at the beginning of the experiment died by the end of the experiment. A value of -100 means all cells are dead at the end of the experiment.
NCI-60 Human Tumor Cell Lines Screen was performed using the standard one-dose NCI protocol, which is described in more detail at https://dtp.cancer.gov/discovery_development/nci-60/default.htm.
Compounds with GIPRCNT values below 10 were considered active. Activity score was based on GIPRCNT using the following formula: […]
Score is 0 for GIPRCNT values of 100 or above, 50 for GIPRCNT values of 0, and 100 for GIPRCNT values of -100.

| SMILES | growth |
| --- | --- |
| COc1ccc(NC(=O)c2sc3nc(C)c(C(=O)CCc4cccc(OC)c4)cc3c2N)cc1 | 44.1% |
| CCc1nc(C)cn1C(=O)OCc1nc2nc(Cl)nc(N3CCOCC3)c2[nH]1 | -84.5% (active) |
| CCOC(=O)c1c(C)nc2c(c1N)C(=O)C(=O)N2Cc1ccc(C(F)(F)F)cc1 | 101% |
| COc1ccncc1C#Cc1cncc(C(=O)Nc2ccc(CN3CCN(C)CC3)c(C(F)(F)F)c2)c1 | 4.09% (active) |
| O=C(Nc1nc2ccc(C(=O)N3CCN(c4ccc(Cl)c(Cl)c4)CC3)cc2s1)c1ccc(NCCc2ccccc2)c([N+](=O)[O-])c1 | 108% |
| CCOC(=O)c1c(SC)nn(-c2cc(=O)[nH]c3ccc(Br)cc23)c1N | 98.2% |
| CCN1C(=O)/C(=c2\sc3n(c2=O)NC2C(N=3)N(CC)C(=O)N2CC)c2ccccc21 (stereo not given) | 14.8% |
| CCN(CC)CCCC(C)Nc1c2c(nc3ccc(OC)cc13)CCCC2 (stereo not given) | 100% |
| CCOC(=O)c1c(O)cc(-c2ccccc2)cc1-c1sc(N(C)Cc2ccccc2)nc1Cl | 106% |
| C(=N\Nc1ncc(-c2cc3cc4c(cc3o2)OCO4)s1)/c1c[nH]c2ccccc12 | -28.8% (active) |
| Fc1ccc(C2CC(c3cccc(Nc4ccncc4)c3)=NN2c2ccccc2)cc1 (stereo not given) | -64.8% (active) |
| Cc1[nH]n(-c2cccc(Cl)c2)c(=O)c1/C=C1\C=Nc2ccc(Br)cc21 | 7.07% (active) |
| COc1ccc(/C=C(/c2ccccc2)[N+](=O)[O-])cc1 | -71.9% (active) |
| Cc1ccc(-c2csc(/N=C3\C(=O)Nc4ccccc43)n2)cc1 | -15.6% (active) |
| COc1ccc2nc(N=Nc3c(O)ccc4ccccc34)sc2c1 | 33.1% |
| NC(=S)N/N=C(\c1ccc(Cl)cc1)C1CC1 | 92.6% |
| COc1cc(C2CC(c3cccc(Nc4ccncc4)c3)=NN2C(C)=O)cc(OC)c1OC (stereo not given) | 95% |
| CCc1c(Nc2ccc(C)cc2)[nH]c(N)nc1=S | 109% |
| O=C(N/N=C/c1ccc(F)cc1)c1ccccc1Nc1cccc(C(F)(F)F)c1 | 120% |
| COc1ccc2c(c1)OC1=C(C(=O)OC1)C2c1cc(OC)c(OC)c(OC)c1 (stereo not given) | 1.87% (active) |

| SMILES | growth |
| --- | --- |
| CCC1(CC)NC(=O)c2c(c3ccc(Cl)c(Cl)c3n2C)C1C#N (stereo not given) | 80.1% |
| CC(C)Cc1ccc(C(C)C(=O)NCc2c[nH]c3ccc(Cl)cc23)cc1 (stereo not given) | 107% |
| COc1ccc(C(=O)/C=C/c2c(OC)cc(OC)cc2OC)c(OC)c1 | 8.18% (active) |
| C#CCNC(=O)[C@H](Cc1ccccc1)NC(=O)[C@]12CC[C@@H](C(=C)C)[C@@H]1[C@H]1CC[C@@H]3[C@@]4(C)Cc5c([nH]c6ccccc56)C(C)(C)[C@@H]4CC[C@@]3(C)[C@]1(C)CC2 | 97.8% |
| Cc1nn(-c2ccccc2)c(N2CCOCC2)c1/C=N/N=c1\sc2ccccc2n1C | 82.7% |
| Fc1ccc(C2CC(c3cccc(Nc4ccncc4)c3)=NN2c2cc(Cl)cc(Cl)c2)cc1 (stereo not given) | -54.5% (active) |
| CC1(C)NCCC[C@]2(C)[C@H]3CC=C4[C@@H]5C[C@@](C)(CO)CC[C@]5(C)CC[C@@]4(C)[C@]3(C)CC[C@@H]12 | -4.98% (active) |
| Nc1c(C(=O)Nc2cccc3ccncc23)sc2nc3c(cc12)C(=O)CCC3 | 28.2% |
| COc1cc2c(cc1[N+](=O)[O-])-c1ccc([N+](=O)[O-])cc1/C2=N\O | 79.6% |
| CN(C)CCCn1c2c(c3ccc(-c4ccn[nH]4)cc3c1=O)C(=O)c1ccccc1-2 | 43% |
| NC(=O)c1ncn(C2OC(CO)C(O)C2O)n1 (stereo not given) | 94.4% |
| C=C1C(=O)O[C@H]2[C@H]1CC/C(COC(=O)CCCCCC(=O)OC/C1=C/CC[C@@]3(C)O[C@H]3[C@H]3OC(=O)C(=C)[C@@H]3CC1)=C\CC[C@@]1(C)O[C@@H]21 | -38.4% (active) |
| COc1ccccc1/C=C1\COc2ccc(-c3ccccc3)cc2C1=O | 9.86% (active) |
| COc1ccc(C(=O)c2cc3c(N)c(C(=O)Nc4cccc5ccccc45)sc3nc2C)cc1 | -37.7% (active) |
| COc1ccc(C(=O)c2cc(C)c(OC)c(C)c2)c(OC)c1N(C(=O)C(Cl)Cl)C(=O)C(Cl)Cl | -34.6% (active) |
| CC(=O)CCSc1ccc(OC(C)=O)cc1 | 116% |
| Cn1c(COC(=O)NCCc2ccccn2)nc2c(N3CCOCC3)nc(Cl)nc21 | -41.1% (active) |
| COc1cccc(CCC(=O)c2cc3c(N)c(C(=O)Nc4ccccc4)sc3nc2C)c1 | 37.1% |
| O=C(CCN1CCCC1)Nc1ccc2c(Nc3ccccc3)c3ccccc3nc2c1 | -37.4% (active) |
| CC(=O)N1N=C(c2cccc(Nc3ccncc3)c2)CC1c1ccc2c(c1)OCO2 (stereo not given) | 84.3% |
